# Experimental data published in PubChem BioAssay (NCATS).
# Several values for one entry are separate records, joined by “and”; a condition that tells them apart may be missing. Identical values can stand only once. Inconclusive results are not listed. A call without a number means that no potency is given here. A number with no mark means an inactive call. Activity calls are given as the source filed them. Calls come from the whole dose curve; as a rule, active = well fitted curve in the direction sought with a large enough effect; inconclusive = small, poorly fitted or top-dose-only effect, or another doubt; inactive = no such curve, though single readings can be large; an effect the other way counts as inactive or inconclusive.
# What was measured:
# [1] = molecular target: Cellular tumor antigen p53 (Homo sapiens) (UniProt P04637); test: Primary qHTS for small molecule compounds that upregulate eGFP-tagged delta133p53alpha (in N-terminal) cells. (AID 2060322); conditions: NCI-H358 eGFP-delta133p53alpha fluorescence, 24 h; activation: stronger effect = higher value;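 note: cells pre-induced with doxycycline then dosed without doxycycline; nearly all actives have a fitted effect of over 75% in size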
# Sequence of Cellular tumor antigen p53 (Homo sapiens) (P04637 whole entry, looked up): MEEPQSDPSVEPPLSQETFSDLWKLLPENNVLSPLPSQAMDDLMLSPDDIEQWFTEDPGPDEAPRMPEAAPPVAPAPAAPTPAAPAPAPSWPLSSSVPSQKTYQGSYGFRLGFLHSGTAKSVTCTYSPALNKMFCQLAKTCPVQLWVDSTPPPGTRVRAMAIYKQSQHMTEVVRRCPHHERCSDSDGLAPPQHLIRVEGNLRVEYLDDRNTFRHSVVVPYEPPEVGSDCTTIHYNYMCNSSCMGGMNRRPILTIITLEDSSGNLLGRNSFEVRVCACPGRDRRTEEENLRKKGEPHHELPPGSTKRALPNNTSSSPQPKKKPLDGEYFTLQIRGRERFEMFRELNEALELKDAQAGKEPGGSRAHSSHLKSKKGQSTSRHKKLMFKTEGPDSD
# Procedure, shortened: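 NCI-H358 cells pre-induced 24 h with 10 ng/ml doxycycline for eGFP-delta133p53alpha, plated dox-free and exposed 24 h at 37C to titrated compounds. Fixed, Hoechst-stained; gated GFP peak intensity by laser scanning cytometry, normalized to DMSO (0%) and 57.5 uM 5-azacytidine (100%).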
# [2] = BET inhibitor-based combinations targeting novel dependencies in MECOM-rearranged (r) AML: MV-4-11 cell line (AID 2202233); conditions: MV-4-11 AML viability, CellTiter-Glo luminescence, 48 h; series mostly up to 46 µM; note: nearly all actives have a fitted effect of over 45% in size; note: potency is the fitted concentration of half-maximal effect
# Procedure, shortened: (§1)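 Cells were plated at 500 per well and exposed to each drug across an 11-point dose range for 48 hr at standard incubator conditions. Viability was read by CellTiter-Glo luminescence, and activity was expressed as AUC and per-cell-line Z-transformed AUC.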
# [3] = BET inhibitor-based combinations targeting novel dependencies in MECOM-rearranged (r) AML: UCSD-AML1 cell line (AID 2202235); conditions: UCSD-AML1 AML cells viability, CellTiter-Glo, 48 h; series mostly up to 46 µM; note: nearly all actives have a fitted effect of over 40% in size
# Procedure, shortened: as §1
# [4] = BET inhibitor-based combinations targeting novel dependencies in MECOM-rearranged (r) AML: AML-194 cell line (AID 2202237; note: nearly all actives have a fitted effect of over 40% in size; note: potency is the fitted concentration of half-maximal effect); conditions: AML-194 (MECOM-r AML) viability, CellTiter-Glo, 48 h; series mostly up to 46 µM
# Procedure, shortened: (§2)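 500 cells/well; 11-pt dose curve; 48 h, standard incubator; CellTiter-Glo luminescence after 15 min RT; DMSO/empty-well normalization; AUC plus Z-AUC (mean-centered within each line).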
# [5] = BET inhibitor-based combinations targeting novel dependencies in MECOM-rearranged (r) AML: HNT-34 cell line (AID 2202234); conditions: HNT-34 AML viability, CellTiter-Glo luminescence, 48 h; series mostly up to 46 µM; note: nearly all actives have a fitted effect of over 35% in size; note: potency is the fitted concentration of half-maximal effect
# Procedure, shortened: as §1
# [6] = BET inhibitor-based combinations targeting novel dependencies in MECOM-rearranged (r) AML: AML-191 cell line (AID 2202236; note: nearly all actives have a fitted effect of over 35% in size); conditions: AML-191 viability, CellTiter-Glo luminescence, 48 h; series mostly up to 46 µM
# Procedure, shortened: as §2
Compound,activation [1],Potency [2],Potency [3],Potency [4],Potency [5],Potency [6]
O=C(O)Cc1cccc(OCCCN(Cc2cccc(C(F)(F)F)c2Cl)CC(c2ccccc2)c2ccccc2)c1,4.75%,20.9 µM (active),,,,
Cc1nc2ccc(C(=O)N3CCC4(CC3)CC(=O)c3c(cnn3C(C)C)C4)cc2[nH]1,23%,,inactive,inactive,,
C=Cc1c(C)c2cc3nc(cc4[nH]c(cc5nc(cc1[nH]2)C(C)=C5CCC(=O)O)c(CCC(=O)OC)c4C)[C@@]1(C)C3=CC=C(C(=O)OC)[C@H]1C(=O)OC,9.63%,,inactive,inactive,18.6 µM (active),inactive
CCc1ccc(CCOc2ccc(CC3SC(=O)NC3=O)cc2)nc1 (stereo not given),7.53% and -1.15%,,,5.25 µM (active),,
C=C1C(=O)OC(CCCCCCCC)C1C(=O)O (stereo not given),-0.0763%,inactive,inactive,inactive,inactive,inactive
CC(=O)Oc1cc2c(s1)CCN(C(C(=O)C1CC1)c1ccccc1F)C2 (stereo not given),29.4%,,,inactive,inactive,inactive
C[C@@H]1C(=O)O[C@H]2CC34[C@H]5C[C@@H](C(C)(C)C)C36[C@H](OC(=O)[C@@H]6O)O[C@@]4(C(=O)O5)[C@]21O (stereo not given in full),14%,inactive,inactive,,,
